Screens: PubChem, National Center for Advancing Translational Sciences (NCATS)
The list is not random: actives were taken first. Their share in the collection is about 2.5%.
D2 antag: HTS Assay for Allosteric Antagonists of the Human D2 Dopamine Receptor: Primary Screen for Antagonists; D(2) dopamine receptor (Homo sapiens), P14416; HEK293 TREx D2 cells, calcium flux, dopamine EC80; inhibition, % at 10 µM; actives 2% (n = 340,000); AID 485344, 2010; in the data active means inhibition above about 30%; inactive means below that, where a call was filed; further: 0% is about no effect
Target sequence (P14416 whole entry, looked up): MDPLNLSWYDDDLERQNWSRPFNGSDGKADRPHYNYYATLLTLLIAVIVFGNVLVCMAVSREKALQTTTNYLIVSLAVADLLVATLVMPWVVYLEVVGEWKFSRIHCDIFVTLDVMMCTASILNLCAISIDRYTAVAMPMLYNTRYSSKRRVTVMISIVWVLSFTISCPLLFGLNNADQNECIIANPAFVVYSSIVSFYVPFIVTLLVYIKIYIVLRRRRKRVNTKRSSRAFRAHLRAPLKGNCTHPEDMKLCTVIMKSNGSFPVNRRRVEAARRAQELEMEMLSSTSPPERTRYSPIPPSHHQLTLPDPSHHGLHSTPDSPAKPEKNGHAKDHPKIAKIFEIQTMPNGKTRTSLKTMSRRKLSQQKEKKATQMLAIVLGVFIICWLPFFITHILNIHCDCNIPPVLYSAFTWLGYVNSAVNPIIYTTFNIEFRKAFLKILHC
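Calcium flux kinetic readout in an inducible HEK293 TREx D2 line plated overnight at 30 C. After 180 s compound exposure, an EC80 dopamine challenge follows with another 180 s kinetic read to detect antagonism.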
D2 PAM-1: HTS Assay for Positive Allosteric Modulators of the Human D2 Dopamine Receptor: Primary Screen for Potentiators; D(2) dopamine receptor (Homo sapiens), P14416; HEK293 T-REx D2, calcium flux, EC20 dopamine potentiation; potentiation, % at 10 µM; actives 0.34% (n = 340,000); AID 485347, 2010;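 active means potentiation over 3 SD above the plate norm, cut at about 30% in these data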; further: 0% is about no effect
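Potentiation of an EC20 dopamine calcium response measured kinetically over 180 s, after a preceding 180 s compound-only read flagging agonists. Cells: inducible Hek293 Trex D2 line, 4000/well, cultured overnight at 30 C before dye loading.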
D2 ag-1: HTS Assay for Allosteric Agonists of the Human D2 Dopamine Receptor: Primary Screen for Agonists; actives 0.53% (n = 340,000); HEK293 T-REx D2 cells, calcium flux agonist mode; AID 485358, 2010; activation, % at 2 µM; D(2) dopamine receptor (Homo sapiens), P14416;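 active means activation over 3 SD above normal in the single-dose calcium agonist read, cut at about 30% in these data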; further: 0% is about no effect
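Calcium-flux readout, 1 cycle/sec over 180 s following compound pin transfer, in inducible HEK293 Trex D2 cells (force-coupled); dopamine controls included. Positive calcium responses during this window marked compounds as potential agonists.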
Anesthetic bind: qHTS Assay for Identification of Novel General Anesthetics; Ferritin light chain (Equus caballus), P02791; apoferritin/1-aminoanthracene competitive binding, fluorescence; Potency, µM (series often up to 77.5 µM), without a hit: at the highest dose activity change, negative = displacement, usual class: inhibitors; actives 0.074% (n = 350,000); AID 485281, 2010; active means well fitted inhibition curve with a large enough effect; inconclusive means small, poorly fitted or top-dose-only effect; inactive means no such curve, though single readings can be large or run the other way; further: potency means the concentration at half of the fitted maximal effect; on the % scale 0 is the no-effect control and ±100 the full control effect; nearly all actives have a fitted effect of over 20% in size
Target sequence (P02791 2-175 limits assumed): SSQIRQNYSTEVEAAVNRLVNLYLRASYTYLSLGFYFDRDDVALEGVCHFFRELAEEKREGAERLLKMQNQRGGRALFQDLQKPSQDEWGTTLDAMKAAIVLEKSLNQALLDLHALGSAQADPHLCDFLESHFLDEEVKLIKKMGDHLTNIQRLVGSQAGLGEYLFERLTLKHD
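Horse-spleen apoferritin (10 uM) in 50% saturated 1-aminoanthracene in PBS was incubated 10 min at room temperature with compound. Fluorescence (ex 380, em 535 nm) was normalized to free and bound 1-AMA, with concentration-response fitted by a four-parameter Hill equation.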
D2 PAM-2: Beta-Arrestin HTS for Positive Allosteric Modulators of the Human D2 Dopamine Receptor: Potentiators; actives 0.23% (n = 360,000); D(2) dopamine receptor (Homo sapiens), P14416; potentiation, % (concentration not given with the values); DiscoveRx D2 beta-arrestin cells, luminescence, 90 min; 100% = 57 uM dopamine signal; in the data active means potentiation above about 50%; inconclusive means mostly about 30% to 49%
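PathHunter D2 cells, attached overnight at 37 deg C, received compound in DMSO plus dopamine at EC20 (50 nM final) for 90 min at 37 deg C. Beta-arrestin recruitment was read as luminescence after 1 h with detection reagent at ambient temperature.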
D2 ag-2: Beta-Arrestin HTS for Positive Allosteric Modulators of the Human D2 Dopamine Receptor: Agonists. D(2) dopamine receptor (Homo sapiens), P14416. DiscoveRx PathHunter D2 beta-arrestin, luminescence, 90 min; 100% = 57 uM dopamine signal. activation, % (test concentration not listed). actives 0.084% (n = 360,000). AID 624465, 2012; in the data active means activation above about 40%; inconclusive means between about 15% and that limit
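Agonist mode: compounds alone added to overnight-plated D2 PathHunter cells for 90 min at 37 C, with 57 uM final dopamine (EC100) defining full response. Beta-arrestin recruitment detected by chemiluminescent reagent, read after 1 h at ambient temperature.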
* marks the source's active call; other numbers are inactive results; ? = inconclusive; · = no result given; ! = not active in a repeat.

SMILES	D2 antag	D2 PAM-1	D2 ag-1	Anesthetic bind	D2 PAM-2	D2 ag-2
COc1ccccc1NC(=O)C1=C(C)NC(SCC(=O)c2ccc(C)cc2)=C(C#N)C1c1ccco1 (configuration not stated)	6	-3	0	-16%	·	·
Cc1ccc(CNC(=O)c2cc(C3CC3)nc3c2cnn3C(C)C)cc1	39*	-37	-1	·	-43	2
COc1ccc2[nH]c3c(c2c1)CCN1C(=O)N([C@@H](C)C(=O)NC2CC2)C(=O)[C@]31C	3	-1	30*	-12%	0	8
COc1ccc(Nc2nc(NCC3CCCO3)nc(N)c2[N+](=O)[O-])cc1 (configuration not stated)	16	10	1	5%	-4	-5
CN(CC(=O)Nc1ccc(F)c(F)c1F)C(=O)Cc1ccc2c(c1)OCCO2	35*	-1	0	-3%	1	1
CCOC(=O)c1cc2sc(C)cc2n1CC(=O)NCc1ccc(F)cc1	-12	-7	1	13%	-16	-1
O=C(COc1ccc(S(=O)(=O)N2CCOCC2)cc1Cl)NCc1ccccn1	25	34*	1	-13%	1	1
CCN(CC(=O)Nc1cc(Cl)ccc1C)C(=O)CSCc1c(C)noc1C	33*	-16	0	·	-10	0
CCOC(=O)C(C)n1ncn2cccc2c1=O (configuration not stated)	26	2	2	-6%	-3	2
COc1ccc(C(=O)O/N=C(\N)c2ccncc2)cc1OC	1	-3	0	-7%	85*	?
Cc1cccc(C)c1C(OCCN(C)C)C1CCCCC1 (configuration not stated)	89*	-20	1	-11%	-35	-2
COc1cccc(NC(=O)CSC2=C(C#N)C(c3ccco3)C3=C(CCCC3=O)N2)c1 (configuration not stated)	37*	-3	1	-14%	-20	1
COc1ccc(S(=O)(=O)Nc2c(O)ccc3ccccc23)cc1OC	·	·	·	·	107*	?
O=C1C2CCCCN2C(=O)N1CCCCN1CCN(c2cccc(Cl)c2)CC1 (configuration not stated)	92*	-17	3	-1%	-11	4
COc1cccc(CNC(=O)Cn2nc(-c3ccc(Cl)cc3)ccc2=O)c1	-6	8	0	6.3µM*!	-13	-3
CCOC(=O)C1CCCN(C(=O)c2ccc(S(=O)(=O)NCc3ccco3)cc2)C1 (configuration not stated)	4	4	0	·	9	-4
O=C(O)CCc1nc(-c2ccc(Cl)cc2)no1	14	3	0	-10%	19	0
Cc1csc(NS(=O)(=O)c2cccc([N+](=O)[O-])c2)n1	34*	-22	1	-11%	-9	2
Cc1ccc(C(=O)Nc2ccc3[nH]c(=O)[nH]c3c2)c(C)c1	16	-3	0	1%	-2	-4
Cc1ccccc1-n1ncc(C(C)NC(=O)c2ccccc2)c1C (configuration not stated)	36*	4	-1	-5%	-1	3
COc1cccc(-c2cc3c(-n4cccc4)ncnc3o2)c1	37*	9	-1	-14%	-15	-3
c1cncc(CSc2ccc(-c3cccnc3)nn2)c1	12	3	1	-6%	3	2
CC(=O)Nc1nonc1-c1nnc(SCC(=O)Nc2ccccc2Cl)n1C	·	12	-2	-3%	·	·
Cc1cc(C(=O)OCC(=O)Nc2cc(S(=O)(=O)N(C)C)ccc2C)c2ccccc2n1	37*	-24	2	-13%	-15	-2
CCOc1ccc(C(=O)Nc2ccc3c(c2)OCO3)cc1OCC	-13	-12	1	-13%	-17	-3
SMILES	D2 antag	D2 PAM-1	D2 ag-1	Anesthetic bind	D2 PAM-2	D2 ag-2
CC(NC(=O)c1ccco1)C(c1cccs1)N1CCN(c2ccccc2F)CC1 (configuration not stated)	22	38*	-1	-17%	8	-1
COc1ccc(OC)c(NC(=O)CCN2CCN(C)CC2)c1	4	-3	1	8%	0	4
Cc1cccc(N2CCN(Cc3ccoc3)CC2)c1C	67*	-26	0	-5%	-31	-2
COc1cc(CN2CCCCCC2)cc(OC)c1O	9	2	0	-6%	-4	5
Cc1noc(C)c1COc1ccccc1C(=O)NC(C)c1ccc(Cl)cc1 (configuration not stated)	-26	11	-1	·	8	10
COc1ccc(-c2nnc(NC(=O)c3ccc(F)cc3)o2)cc1	34*	-13	-1	4%	1	-6
Cc1cc(NC(=O)CSc2nc(=O)n3cc(Cl)ccc3n2)no1	·	·	·	·	-3	-1
Cc1cc(C)c(S(=O)(=O)N2CCN(C(=O)N3CCCCC3)CC2)c(C)c1	0	7	0	-11%	1	-3
O=C(O)c1ccc2c(c1)OCCOCCOCCOCCOCCO2	-22	-5	-1	-6%	-7	-2
Cc1ccc2nc(SCC(=O)c3ccc(Cl)cc3)nc(=O)n2c1	32*	13	-1	·	-1	-5
CC(=O)Nc1ccc(NC(=O)c2cc[n+]([O-])cc2)cc1	-3	3	1	-5%	-9	-4
COc1ccc(C2CC(=O)c3c(O)cc(O)cc3O2)c(CC=C(C)C)c1OC (configuration not stated)	·	·	·	·	-32	5
